Where a chain is given by its changes, count along the chain named.
Legend:
Assay in all cases: protein-binding microarray (PBM); PBM: ~300 nM protein, 6 mM HEPES pH 7.8, 80 mM KCl, 0.5 mM EDTA, 0.5 mM EGTA, 6% glycerol, 35 ng/ul poly-dIdC, 1% milk, 1 h, room temperature; Ap Aiptasia and Nv Nematostella (sea anemones) / Co Capsaspora / Aq Amphimedon (sponge) / Dm Drosophila / Hu human; RHD is the Rel homology domain; high values mean tight binding
Conditions in all cases: dsDNA, one strand shown
[1] = target: T1, GST-Ap-NF-kB RHD (Exaiptasia pallida (Aiptasia), UniProt A0A913YAJ5 2-422)
T1 sequence: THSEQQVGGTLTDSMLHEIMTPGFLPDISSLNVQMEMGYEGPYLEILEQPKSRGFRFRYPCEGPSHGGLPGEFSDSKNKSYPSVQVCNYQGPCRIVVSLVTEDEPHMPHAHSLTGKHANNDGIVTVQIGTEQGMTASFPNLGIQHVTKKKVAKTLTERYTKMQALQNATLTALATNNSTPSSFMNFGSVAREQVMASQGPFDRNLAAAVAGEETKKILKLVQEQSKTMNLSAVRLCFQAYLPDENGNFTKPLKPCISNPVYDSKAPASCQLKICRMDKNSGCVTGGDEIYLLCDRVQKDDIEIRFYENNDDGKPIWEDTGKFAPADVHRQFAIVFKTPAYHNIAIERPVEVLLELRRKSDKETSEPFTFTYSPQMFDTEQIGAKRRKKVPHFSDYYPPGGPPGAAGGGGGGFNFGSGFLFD

[2] = target: T2, GST-Nv-NF-kB (Cys allele) (Nematostella vectensis, UniProt E5G601 2-411)
T2 sequence: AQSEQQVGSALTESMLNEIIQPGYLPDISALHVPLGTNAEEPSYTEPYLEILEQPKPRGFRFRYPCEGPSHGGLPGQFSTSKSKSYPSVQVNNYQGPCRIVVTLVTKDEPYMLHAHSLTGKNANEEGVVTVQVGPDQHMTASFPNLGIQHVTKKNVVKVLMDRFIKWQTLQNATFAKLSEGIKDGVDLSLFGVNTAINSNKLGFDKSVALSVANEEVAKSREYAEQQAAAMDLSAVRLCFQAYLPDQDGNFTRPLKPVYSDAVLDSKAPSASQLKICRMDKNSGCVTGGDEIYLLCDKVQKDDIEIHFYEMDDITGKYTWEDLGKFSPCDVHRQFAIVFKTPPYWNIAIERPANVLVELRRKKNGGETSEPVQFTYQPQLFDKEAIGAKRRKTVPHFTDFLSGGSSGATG

[3] = target: T3, GST-Nv-NF-kB (Ser allele) (Nematostella vectensis, UniProt A7UNT2 2-411)
T3 sequence: T2 sequence with Q21R, C66S, S207N, E215Q, V217A, E225K, A268E, D399E

[4] = target: T4, GST-Co-NF-kB (Capsaspora owczarzaki, UniProt F1ARL5 200-546)
T4 sequence: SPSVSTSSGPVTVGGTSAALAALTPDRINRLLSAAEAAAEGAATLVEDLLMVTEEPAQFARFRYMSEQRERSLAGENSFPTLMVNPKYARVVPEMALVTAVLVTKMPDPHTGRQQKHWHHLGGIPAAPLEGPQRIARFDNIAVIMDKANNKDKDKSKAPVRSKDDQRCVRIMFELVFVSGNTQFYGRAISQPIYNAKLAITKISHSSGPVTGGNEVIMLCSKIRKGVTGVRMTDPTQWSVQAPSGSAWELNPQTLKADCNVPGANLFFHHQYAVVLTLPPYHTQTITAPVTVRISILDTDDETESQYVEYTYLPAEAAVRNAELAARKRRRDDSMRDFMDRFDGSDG

[5] = target: T5, GST-Dm-Relish (Drosophila melanogaster, UniProt Q94527 99-473)
T5 sequence: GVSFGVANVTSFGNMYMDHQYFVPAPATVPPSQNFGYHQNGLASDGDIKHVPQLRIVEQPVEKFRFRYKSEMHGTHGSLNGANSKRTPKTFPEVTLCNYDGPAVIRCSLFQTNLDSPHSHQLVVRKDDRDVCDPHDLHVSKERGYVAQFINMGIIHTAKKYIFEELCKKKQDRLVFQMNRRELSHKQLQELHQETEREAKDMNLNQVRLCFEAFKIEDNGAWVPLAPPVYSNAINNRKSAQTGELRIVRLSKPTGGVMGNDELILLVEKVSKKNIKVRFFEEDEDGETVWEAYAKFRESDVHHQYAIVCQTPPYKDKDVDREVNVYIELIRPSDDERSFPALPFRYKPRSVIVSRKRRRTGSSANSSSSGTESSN

[6] = target: T6, GST-Aq-NF-kB (Amphimedon queenslandica, UniProt A9Y5G7 2-389)
T6 sequence: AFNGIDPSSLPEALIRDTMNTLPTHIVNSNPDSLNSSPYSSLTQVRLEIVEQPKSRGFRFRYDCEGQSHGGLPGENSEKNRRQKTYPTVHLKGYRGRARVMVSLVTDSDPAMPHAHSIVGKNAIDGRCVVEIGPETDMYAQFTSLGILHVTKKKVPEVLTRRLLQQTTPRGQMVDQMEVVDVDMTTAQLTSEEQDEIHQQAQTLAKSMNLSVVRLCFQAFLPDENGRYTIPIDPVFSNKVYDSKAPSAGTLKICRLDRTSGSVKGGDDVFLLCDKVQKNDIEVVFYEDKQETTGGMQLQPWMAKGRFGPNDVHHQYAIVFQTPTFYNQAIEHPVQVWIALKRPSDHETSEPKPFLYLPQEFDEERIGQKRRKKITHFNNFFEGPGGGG

[7] = target: GST-Hu-p50 (Homo sapiens, UniProt P19838 7-356)
Chain of GST-Hu-p50 (P19838 7-356): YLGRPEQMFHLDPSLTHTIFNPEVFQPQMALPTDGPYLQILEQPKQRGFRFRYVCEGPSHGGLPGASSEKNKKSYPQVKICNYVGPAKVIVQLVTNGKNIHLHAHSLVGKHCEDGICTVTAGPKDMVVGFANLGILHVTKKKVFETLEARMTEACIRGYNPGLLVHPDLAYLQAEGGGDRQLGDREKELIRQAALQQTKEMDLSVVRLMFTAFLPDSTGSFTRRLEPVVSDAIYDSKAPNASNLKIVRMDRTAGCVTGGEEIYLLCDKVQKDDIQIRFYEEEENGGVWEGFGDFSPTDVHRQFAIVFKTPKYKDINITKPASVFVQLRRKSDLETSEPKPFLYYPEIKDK

| Sequence | binding signal [1] [z-score] | binding signal [2] [z-score] | binding signal [3] [z-score] | binding signal [4] [z-score] | binding signal [5] [z-score] | binding signal [6] [z-score] | binding signal [7] [z-score] |
| --- | --- | --- | --- | --- | --- | --- | --- |
| CCGATTAACATCAGGCAACCCCCTGATGTTAATCGGGTCTTGATTCGCTTGACGCTGCTG | 5.96 | 3.96 | 3.97 | 2.03 | 6.58 | 6.21 | 5.13 |
| CCGATTAACATCATTTGGGAAAATGATGTTAATCGGGTCTTGATTCGCTTGACGCTGCTG | 1.08 | 3.26 | 4.46 | 2.04 | 1.08 | 1.67 | 2.23 |
| CCGATTAACATCAAATTCCCAGGTGATGTTAATCGGGTCTTGATTCGCTTGACGCTGCTG | 2.43 | 3.11 | 3.64 | 3.53 | 3.69 | 2.4 | 4.02 |
| CCGATTAACATCAGGGAAAGACCTGATGTTAATCGGGTCTTGATTCGCTTGACGCTGCTG | 3.24 | 5.27 | 4.32 | 1.41 | 5.61 | 7.5 | 3.67 |
| CCGATTAACATCAAGGTTTCCCCTGATGTTAATCGGGTCTTGATTCGCTTGACGCTGCTG | 7.4 | 8.19 | 10.3 | 8.15 | 7.08 | 6.28 | 6.46 |
| CCGATTAACATCAGGGGGATTCATGATGTTAATCGGGTCTTGATTCGCTTGACGCTGCTG | 8.54 | 7.43 | 8.48 | 5.63 | 7.41 | 6.1 | 7.07 |
| CCGATTAACATCAGGGGATTCCATGATGTTAATCGGGTCTTGATTCGCTTGACGCTGCTG | 9.19 | 9.04 | 9.49 | 3.19 | 10 | 6.89 | 6.77 |
| CCGATTAACATCAAACTTCCCCGTGATGTTAATCGGGTCTTGATTCGCTTGACGCTGCTG | 6.81 | 8.41 | 8.97 | 8.65 | 7.92 | 7.04 | 6.45 |
| CCGATTAACATCAGGACGCCCCCTGATGTTAATCGGGTCTTGATTCGCTTGACGCTGCTG | 6.15 | 5.13 | 3.21 | 1.59 | 3.85 | 7.57 | 4.71 |
| CCGATTAACATCAATAACCCCCATGATGTTAATCGGGTCTTGATTCGCTTGACGCTGCTG | 5.5 | 4.47 | 4.38 | 2.27 | 5.69 | 4.84 | 5.31 |
| CCGATTAACATCAGGGTATTTAATGATGTTAATCGGGTCTTGATTCGCTTGACGCTGCTG | 2.74 | 4.26 | 4.73 | 1.37 | 3.25 | 4.14 | 4.41 |
| CCGATTAACATCAAAAAATCCCGTGATGTTAATCGGGTCTTGATTCGCTTGACGCTGCTG | 5.57 | 6.22 | 5.2 | 2.99 | 8.31 | 6.71 | 4.97 |
